Screening results deposited in PubChem BioAssay by National Center for Advancing Translational Sciences (NCATS).
An excerpt weighted towards active compounds, which were near 8.8% of everything screened.
LMNA splice mod: modulators of lamin A splicing | HeLa LMNA splicing GFP/RFP minigene ratio, 48 h | Potency, µM (doses to about 46.1 µM), most hits filed as inhibitors | 0.01% of 200,000 active | AID 1487; active = well fitted inhibition curve with a large enough effect in the signal ratio, with a control signal flat, not every such curve was filed as active; inconclusive = small, poorly fitted or top-dose-only effect, or effect the other way, or a change in a side signal; the % refers to the signal ratio
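S3 HeLa cells stably expressing lamin A-EGFP splicing minigene plus DsRed2, 600 cells/well, 48 h compound exposure at 37C. Laser-scanning cytometry; analysed as GFP (500-530 nm)/RFP (575-640 nm) total intensity ratio; 0.5% DMSO vehicle.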
ALDH1A1 block: inhibitors of human aldehyde dehydrogenase 1A1; P00352; Potency, µM (series often up to 75.3 µM), most hits filed as inhibitors; 7.3% of 220,000 active; Purified ALDH1A1, NADH fluorescence, propionaldehyde substrate; AID 1030; active = well fitted inhibition curve with a large enough effect, not every such curve was filed as active; inconclusive = small, poorly fitted or top-dose-only effect, or another doubt; inactive = no such curve, though single readings can be large or run the other way
Target sequence (P00352 whole entry, looked up): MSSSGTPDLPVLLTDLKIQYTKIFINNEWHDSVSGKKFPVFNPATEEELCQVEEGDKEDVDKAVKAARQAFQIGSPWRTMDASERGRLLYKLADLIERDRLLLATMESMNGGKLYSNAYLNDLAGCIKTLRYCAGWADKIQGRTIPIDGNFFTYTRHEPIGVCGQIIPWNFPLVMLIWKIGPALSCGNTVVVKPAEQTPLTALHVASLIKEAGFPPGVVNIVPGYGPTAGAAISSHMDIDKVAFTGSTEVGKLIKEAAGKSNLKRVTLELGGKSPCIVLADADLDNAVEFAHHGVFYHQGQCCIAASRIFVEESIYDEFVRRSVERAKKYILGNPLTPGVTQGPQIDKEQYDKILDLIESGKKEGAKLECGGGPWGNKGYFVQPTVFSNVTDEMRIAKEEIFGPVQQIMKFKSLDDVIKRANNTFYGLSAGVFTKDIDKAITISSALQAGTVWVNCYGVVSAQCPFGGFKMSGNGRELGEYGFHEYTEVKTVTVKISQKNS
HTT cytoprotect: cytoprotection in Huntington HTT-Q103 PC12 cell model | 0.14% of 230,000 active | PC12 HTT-Q103 induced, cytoprotection, ATP luminescence, 40 h | Potency, µM (highest dose often 56.4 µM), most hits filed as activators; also: nearly all actives have a fitted effect of over 45% in size
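Compounds added alongside 100 nM tebufenozide, which induces toxic Q103 huntingtin exon 1-GFP in stable PC12 cells; surviving cells quantified by luminescent ATP measurement. Medium: phenol red-free DMEM, 5% equine and 5% calf serum.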
HPGD block: blocks human HPGD enzyme activity; 4.3% of 150,000 active; Potency, µM, most hits filed as inhibitors; AID 894; P15428; purified HPGD, NADH fluorescence kinetic, PGE2 substrate; active = well fitted inhibition curve with a large enough effect, not every such curve was filed as active; inconclusive = small, poorly fitted or top-dose-only effect, or another doubt; inactive = no such curve, though single readings can be large or run the other way
Target sequence (P15428 whole entry, looked up): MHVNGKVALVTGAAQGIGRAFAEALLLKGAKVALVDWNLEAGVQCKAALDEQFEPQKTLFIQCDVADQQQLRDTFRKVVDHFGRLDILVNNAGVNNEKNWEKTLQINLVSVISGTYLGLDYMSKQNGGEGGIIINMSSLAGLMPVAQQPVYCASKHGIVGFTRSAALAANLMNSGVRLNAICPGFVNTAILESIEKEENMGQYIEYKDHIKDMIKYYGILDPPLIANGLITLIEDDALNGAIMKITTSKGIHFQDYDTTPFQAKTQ
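20 nM HPGD preincubated 15 min at room temperature with compound in 50 mM Tris-HCl pH 8, 0.01% Tween 20. Started with 1 mM NAD+ and 30 uM prostaglandin E2; NADH fluorescence (360/450 nm) read 5 times over 30-s intervals, last minus first.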
HTT aggregate: reduces HttQ103-GFP aggregates in PC12 cells; PC12 HttQ103-GFP aggregates, Acumen cytometry, 40 h; Potency, µM (highest dose often 46.1 µM), usual class: inhibitors; 1.1% of 220,000 active; AID 1688; also: nearly all actives have a fitted effect of over 60% in size
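Read-out: GFP aggregate count by laser scanning cytometer (488 nm excitation, 500-530 nm emission, 1–25 µm objects >6 SD above background). Cells: PC12, inducible HTTex1-Q103-GFP, 100 nM tebufenozide; compounds titrated.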
Hits are given with their value; - = inactive; ? = inconclusive; . = no result shown; [ ] = dose if it differs, or a comment. Unless noted, calls follow the shape of the dose curve; as a rule, active = well fitted curve in the direction sought with a large enough effect; inconclusive = small, poorly fitted or top-dose-only effect, or another doubt; inactive = no such curve, though single readings can be large; an effect the other way counts as inactive or inconclusive.

SMILES | LMNA splice mod | ALDH1A1 block | HTT cytoprotect | HPGD block | HTT aggregate
CCOCCCn1c(=S)[nH]c2cc(C(=O)NCC(OC)OC)ccc2c1=O | . | 8.9µM | - | . | -
O=C(Nc1nccs1)c1ccc(Cl)cc1[N+](=O)[O-] | - | - | - | - | -
O=C(NC1CCCC1)c1ccc(Br)o1 | - | - | - | 16µM | -
O=C1C2C3C=CC(C3=C3CCCCC3)C2C(=O)N1c1ccccc1 (configuration not stated) | - | 10µM | - | - | -
CC1=C(C(=O)OCC(C)C)C(c2cccc(F)c2)N2C(=O)C(C)SC2=N1 (configuration not stated) | - | 0.45µM | -[10 µM] | ? | -
COc1ccc(C(CCN)Cc2ccccc2)cc1 (configuration not stated) | -[9.22 µM] | ? | - | . | -[9.22 µM]
Cc1ccc(N/N=C2\CC(=O)c3ccccc32)cc1Cl | . | 25.1µM | -[10 µM] | . | -[9.22 µM]
O=Cc1ccc(N2CCCCC2)cc1 | - | 1.6µM | - | . | -
Cn1cccc1Cc1nnc(SCC(=O)NCc2ccco2)n1-c1ccc(F)cc1 | - | 13µM | -[10 µM] | - | -
COC(=O)CN(c1ccccc1)S(=O)(=O)c1cc(Br)ccc1OC | . | ? | - | . | -
COc1ccc(CN2CCNC(=O)C2CC(=O)N2CCCCO2)c(OC)c1 (configuration not stated) | - | - | . | . | -[9.22 µM]
CCn1c(=O)c([N+](=O)[O-])c(NCCN(C)C)c2ccccc21 | . | 11.2µM | -[10 µM] | . | -[9.22 µM]
CCN(C(=O)COC(=O)c1cc([N+](=O)[O-])ccc1N1CCCCC1)C1CCS(=O)(=O)C1 (configuration not stated) | . | 14.1µM | - | . | -
CCOC(=O)c1noc2ncn(CC(=O)Nc3ccc(C)c(F)c3)c(=O)c12 | - | . | . | . | .
CSCC[C@H](NC(=O)c1ccc(Cl)c([N+](=O)[O-])c1)c1nc2ccccc2[nH]1 | - | - | -[1.9 µM] | - | -
CCN(CC)S(=O)(=O)c1ccc(NC(=O)Cn2ncc3c([nH]c4ccccc43)c2=O)cc1 | - | . | . | . | .
CCOC(=O)c1ccccc1NC(=O)CSc1nnnn1C1CCCCC1 | ? | 3.55µM | - | . | -
CN(Cc1ccccc1)Cc1ccccc1 | . | . | - | . | -
CC1CCCN(c2ccc(C(=O)NCC3CCCO3)cn2)C1 (configuration not stated) | - | - | -[10 µM] | 11µM | -
CC(=O)N[C@@H](Cc1c[nH]c2ccccc12)C(=O)OCC(=O)Nc1ccc(Cl)c(S(=O)(=O)N(C)C)c1 | - | ? | - | . | -
CCCn1c(O)c(N=NC(=O)c2cccnc2)c2cc(Br)ccc21 | . | 1.1µM | -[10 µM] | . | -[9.22 µM]
CCOc1ccccc1NC(=O)c1ccc(F)c(S(=O)(=O)N2CCN(c3ccc(F)cc3)CC2)c1 | - | . | . | . | .
COc1ccc(/C=N/NC(=O)c2ccc(O)cc2O)cc1CSc1ccccn1 | - | ? | -[10 µM] | ? | -
Cc1cccc(OCCOc2ccccc2C=C(C#N)C#N)c1 | ? | 7.1µM | -[10 µM] | - | ?
O=C1CC(N2CCN(c3ccc(F)cc3)CC2)C(=O)N1Cc1cccs1 (configuration not stated) | - | 14µM | -[1.9 µM] | - | -
SMILES | LMNA splice mod | ALDH1A1 block | HTT cytoprotect | HPGD block | HTT aggregate
Cc1ccc([N+](=O)[O-])cc1N/C=C/C(=O)c1ccco1 | ? | 22µM | - | - | -
CCOc1ccc(OCC)c(NS(=O)(=O)c2ccc(-c3coc(C)n3)cc2)c1 | - | . | . | . | .
CCCCCCCNC(=O)c1ccc(N2CCC3(CC2)OCCO3)c([N+](=O)[O-])c1 | ? | 25µM | -[10 µM] | - | -
COC(=O)c1cc(NC(=O)c2cccc([N+](=O)[O-])c2C)ccc1Cl | . | - | -[10 µM] | . | -
CCOc1ccc(NC(=O)COC(=O)c2c(OC)cccc2OC)cc1 | - | 28µM | . | - | -
O=C(Nc1cc(F)ccc1F)c1cc2nc(-c3ccco3)cc(C(F)(F)Cl)n2n1 | - | . | . | . | .
Cc1ccc(Cl)cc1NC(=O)CSC(N)=O | - | 1.6µM | - | - | -
CC(C)NC(=O)CCNC(=O)c1ccc(F)cc1 | - | 2.8µM | - | - | -
S=C(NCCC(c1ccccc1)c1ccccc1)Nc1ccccc1Cl | ? | ? | - | - | 20µM
O=C(NCc1ccc(F)cc1)c1ccc(N2CCc3ccccc32)c([N+](=O)[O-])c1 | ? | ? | -[10 µM] | - | -
Cc1ccc(C2(CCNCc3ccc(N(C)C)cc3)CCOC(C(C)C)C2)cc1 (configuration not stated) | - | 25.1µM | -[10 µM] | . | -
COc1ccc2nc(NC3=NCCC3)sc2c1 | - | - | -[10 µM] | - | -
O=C(NCc1ccccc1)c1ccc(CN2CCOCC2)cc1 | - | ? | - | - | -
COc1cccc(CNc2ccc(N3CCC(C)CC3)cc2)c1OC | - | 13µM | -[10 µM] | - | -
O=C(CN1CCCC1)Nc1ccccc1Cl | - | - | - | ? | -[9.22 µM]
N#Cc1c(NC(=O)CSc2ncnc3sccc23)oc(-c2ccco2)c1-c1ccco1 | - | 10µM | -[10 µM] | ? | -
COC(=O)NNC(=O)COc1ccc2ccccc2c1Br | - | - | -[10 µM] | 16µM | -
Cc1ccc(C)c(N2CCN(C(=O)CSc3ccsc3[N+](=O)[O-])CC2)c1 | ? | 11.2µM | -[10 µM] | ? | -
Cc1ccc(NC(=O)CN2C(=O)N/C(=C/c3ccc(C)o3)C2=O)cc1 | - | 13µM | - | ? | -
Fc1ccc(-c2nnc3n2CCCCC3)cc1 | - | - | -[10 µM] | . | -
O=C1CC(N2CCN(c3nc4ccccc4s3)CC2)C(=O)N1Cc1cccs1 (configuration not stated) | ? | 22µM | - | - | -
COc1ccc2cc(C(=O)COC(=O)COc3ccc4c(C)cc(=O)oc4c3)ccc2c1 | - | ? | -[10 µM] | ? | -
O=c1oc2c(CN3CCN(CCO)CC3)c(O)ccc2cc1-c1ccccn1 | ? | . | -[10 µM] | . | -[9.22 µM]
O=S(=O)(c1ccccc1)N1CCN(c2cc(-c3ccccc3)nc3ncnn23)CC1 | - | ? | -[10 µM] | - | 11.2µM
CCC(C)[C@H](NC(=O)NCCCn1ccnc1)C(=O)OC (some centres not stated) | - | - | -[10 µM] | - | -
SMILES | LMNA splice mod | ALDH1A1 block | HTT cytoprotect | HPGD block | HTT aggregate
S=C(Nc1ccc(Cl)cc1Cl)NC1CCN(Cc2ccccc2)CC1 | ? | 8.9µM | -[10 µM] | - | -
O=C1c2ccccc2C(Nc2ccc(S(=O)(=O)N3CCOCC3)cc2)N1c1cccnc1 (configuration not stated) | - | - | - | - | -
CC(=Nc1ccc2c(c1)nc(CO)n2C)C1=C(O)CC(C)(C)CC1=O | - | ? | -[10 µM] | 3.55µM | -
COc1ccc(OCC(=O)NC2CC(=O)N(c3cccc(OC)c3)C2)cc1 (configuration not stated) | - | . | . | . | .
CC(=O)Nc1nc(=S)ss1 | - | 3.2µM | -[10 µM] | 25µM | -
COc1ccccc1/C=C/C=N/n1c(-c2ccco2)n[nH]c1=S | . | ? | -[10 µM] | . | -[9.22 µM]
CCN1CCN(c2ccc(NC(=O)c3ccc([N+](=O)[O-])o3)cc2Cl)CC1 | ? | 20µM | - | . | 12.6µM
COc1ccc(/C=N/NC(=O)c2cccnc2)cc1COc1ccc([N+](=O)[O-])c(C)c1 | . | 10µM | -[10 µM] | . | -[9.22 µM]
